Screening results as filed in PubChem.
Hits are enriched below; roughly 21% of the tested compounds scored in any of these assays.
CHX counter: counter-screen hit for Shiga toxin inhibitors, cycloheximide. 300,000 compounds, 12% hits. max response, %. AID 2314. cell reporter, cycloheximide protein synthesis inhibition counterscreen; in the data active = max response mostly above about 13%, no sharp cut-off; inactive = mostly below about 14%; also: read at 38.3 µM for the half of the compounds with a filed dose
Shiga toxin inh: blocks Shiga toxin action in Vero cells; Vero cells, Shiga toxin protein synthesis inhibition reporter; inhibition, % at 38.7 µM; AID 2315; 290,000 compounds, 9.2% hits; in the data active = inhibition mostly above about 28%, no sharp cut-off; inactive = mostly below about 43%
NS1 inh: inhibitors of influenza NS1 protein function; Potency, µM (titrated, usually from 46.1 µM); AID 2326; 270,000 compounds, 0.4% hits; calls by dose curve; also: actives are rising curves; nearly all actives have a fitted effect of over 50% in size
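S. cerevisiae expressing influenza A NS1, grown in glucose, washed, then diluted 1:100 into pH 6.0 -URA galactose medium with 23 nl compound. Growth recovery read as OD600; NS1-free strain serves as control.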
Pf growth 48h: P. falciparum growth inhibition at 48 hours (one generation). P. falciparum luciferase growth in erythrocytes, 48 h. Potency, µM (top dose mostly 28.7 µM), actives largely listed as inhibitors. 310,000 compounds, 5.9% hits
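Cell-based growth assay: transgenic P. falciparum expressing firefly luciferase, cultured in red cells within RPMI 1640 containing 0.5% w/v Albumax, 24 mM bicarbonate and gentamycin. A drop in luciferase activity indicates inhibition.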
Pf growth 96h: P. falciparum growth inhibition at 96 hours; P. falciparum luciferase reporter growth, 96 h; Potency, µM (highest dose often 28.7 µM), usual class: inhibitors; 320,000 compounds, 6.9% hits; AID 504834
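Delayed-death screen, second-generation endpoint: infected erythrocytes, 2% hematocrit, 0.05% parasitemia final; 96 hours at 37 C, 5% CO2; luciferase detection reagent; luminescence decrease equals reduced growth.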
FBPA Giardia inh: inhibitors of Giardia lamblia fructose-1,6-bisphosphate aldolase. A8B2U2. purified Giardia FBPA. Potency, µM (highest dose often 59.6 µM), actives largely listed as inhibitors. 290,000 compounds, 0.71% hits; also: nearly all actives have a fitted effect of over 55% in size
Target sequence (A8B2U2 whole entry, looked up): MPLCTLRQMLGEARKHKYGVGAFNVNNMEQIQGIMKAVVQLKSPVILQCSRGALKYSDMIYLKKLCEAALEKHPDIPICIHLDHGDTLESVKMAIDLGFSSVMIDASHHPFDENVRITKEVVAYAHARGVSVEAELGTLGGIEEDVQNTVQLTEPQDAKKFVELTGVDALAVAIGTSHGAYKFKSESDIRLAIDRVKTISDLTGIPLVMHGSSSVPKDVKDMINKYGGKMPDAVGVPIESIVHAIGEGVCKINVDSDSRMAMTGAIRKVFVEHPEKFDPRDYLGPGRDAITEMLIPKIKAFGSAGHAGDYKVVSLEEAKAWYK
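40 nM FBPA preincubated 10 min at RT with compound (up to 57.5 uM final), then substrate plus GAPDH/TPI/NAD/arsenate coupling and diaphorase/resazurin added. Fluorescence read after 20 min at RT, 525/598 nm.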
Large screens that a line does not name were inactive. Unless noted, calls follow the shape of the dose curve; as a rule, active = well fitted curve in the direction sought with a large enough effect; inconclusive = small, poorly fitted or top-dose-only effect, or another doubt; inactive = no such curve, though single readings can be large; an effect the other way counts as inactive or inconclusive.

Cc1ccccc1-c1cc(NCc2ccccc2)ncn1	none (no result: CHX counter, Shiga toxin inh, NS1 inh, Pf growth 48h, Pf growth 96h)
COCCNC(=O)C1(C(F)(F)F)C/C(=C\CCO)CCCO1 (stereo unspecified)	none (no result: NS1 inh, Pf growth 48h, Pf growth 96h)
COc1ccc(S(=O)(=O)N2CCN(C(=O)CCCN3C(=O)NC4(CCCC4)C3=O)CC2)cc1	Pf growth 96h inconclusive (no result: CHX counter, Shiga toxin inh, NS1 inh, FBPA Giardia inh)
O=C(Nc1ccccc1)N1CCCC1	none (no result: Pf growth 48h)
COc1ccc(C(=O)Nc2cc(-c3ccc(C)cc3)no2)cc1	none
Cc1c(NC(=O)C(C)OC(=O)C23CC4CC(CC(Br)(C4)C2)C3)c(=O)n(-c2ccccc2)n1C (stereo unspecified)	none
COc1ccc(-c2nn(C)c3sc(C(=O)NCCN(C)C)cc23)cc1OC	none
Cc1ccc(N=N/C(=C\O)C(=O)c2ccc(Cl)cc2)cc1	CHX counter 36.0, Shiga toxin inh 105.9, Pf growth 48h inconclusive (no result: NS1 inh)
CCOc1ccccc1OCC(=O)NC1CCCCC1	none (no result: Pf growth 48h)
CCOC(=O)c1cccc(C(=O)Nc2nc3ccc(OC)cc3s2)n1	Shiga toxin inh 39 (no result: NS1 inh)
Cc1ccc(C(c2nnnn2Cc2ccccc2)N2CC=C(c3ccc(F)cc3)CC2)cc1 (stereo unspecified)	Pf growth 48h inconclusive
COC(=O)CC1C(=O)NCCN1C(=O)c1ccc([N+](=O)[O-])cc1 (stereo unspecified)	none (no result: Pf growth 48h)
COc1ccc(O)c(-c2cc(-c3ccc(F)cc3)n[nH]2)c1	CHX counter 50.3, Shiga toxin inh 116.4, Pf growth 48h inconclusive
CCC1C(=O)CC(c2ccc([N+](=O)[O-])cc2)NC1c1ccc([N+](=O)[O-])cc1 (stereo unspecified)	Pf growth 48h 13µM
CCOC(=O)N1CCC(=NNc2nc3ccccc3s2)CC1	CHX counter 71, Shiga toxin inh 77, Pf growth 96h inconclusive
Cc1ccc2cc(CCl)c(Cl)nc2c1	none
Cc1cc(NO)nc(-c2ccc(Br)cc2)n1	CHX counter 47, Shiga toxin inh 109, Pf growth 48h inconclusive (no result: Pf growth 96h)
COc1ccc(CNC(=O)c2ccc3c(c2)N(C)C(=O)CS3=O)cc1 (stereo unspecified)	NS1 inh 14µM (no result: Pf growth 48h)
CC(C)c1ccc(COc2ccc(C(=O)N3CCOCC3)cc2)cc1	CHX counter 16
CCCN(CCC)CCNC(=O)c1cc2c(-c3ccccc3F)nn(C)c2s1	Pf growth 48h 3.29µM
CN1C2CCC1CC(OC(=O)C(O)c1ccccc1)C2 (stereo unspecified)	none (no result: CHX counter, Shiga toxin inh, Pf growth 48h, Pf growth 96h)
CCN1C(=O)C(O)(CC(=O)c2ccc3c(c2)OCCO3)c2ccccc21 (stereo unspecified)	none (no result: Pf growth 48h)
CN(N=Nc1cccc([N+](=O)[O-])c1)c1ccccc1	CHX counter 57, Shiga toxin inh 88
C/C=C(\C)C(=O)N[C@@H](c1ccccc1)[C@@H](O)C(=O)O[C@H]1C[C@@]2(O)[C@@H](OC(=O)c3ccccc3)C3[C@](C)(C(=O)[C@H](O)C(=C1C)C2(C)C)[C@@H](O)C[C@H]1OC[C@@]31OC(C)=O (stereo partly specified)	Pf growth 48h 0.066µM, Pf growth 96h 0.074µM
CN1CCN(c2nc(Nc3cccc(C(F)(F)F)c3)nc(N3CCOCC3)n2)CC1	Pf growth 48h 2.1µM
O=C(NCc1ccccn1)Nc1ccc(Br)cc1Cl	CHX counter 63, Shiga toxin inh 136, Pf growth 96h 9.3µM (no result: FBPA Giardia inh)
O=C(NC(=S)Nc1ccc(N2CCOCC2)c(Cl)c1)c1cccs1	CHX counter 30, Shiga toxin inh 60, Pf growth 48h inconclusive, Pf growth 96h 2.3µM
Cc1cccc(CNc2cc(-c3ccc(C(=O)N(C)C)cc3)ncn2)c1	none (no result: CHX counter, Shiga toxin inh, NS1 inh, Pf growth 48h, Pf growth 96h)
CCOC(=O)c1oc2ccc3c(c2c1C)C(=O)CC1(CCN(C(=O)OCC)CC1)O3	Pf growth 48h 2.6µM
COCCn1c(C)cc(/C=C2\NC(=S)N(C)C2=O)c1C	CHX counter 17, Shiga toxin inh 47, Pf growth 48h inconclusive, Pf growth 96h inconclusive, FBPA Giardia inh inconclusive
O=C(O)Cc1ccc(NS(=O)(=O)c2ccc3ccccc3c2)cc1	none (no result: Pf growth 48h)
Cc1nc(C(N)=O)c(N)n1CCc1ccccc1	none
Cn1c(CN2CCOCC2)nc2cc(NC(=O)c3ccc(F)cc3)ccc21	CHX counter 17, Shiga toxin inh 54
Cc1cccc(C(=O)OC2CCOC2=O)c1O (stereo unspecified)	none
COc1cc(C(Nc2ccccn2)c2c(NC(=O)c3ccco3)sc(C)c2C)cc(OC)c1OC (stereo unspecified)	CHX counter 29, Shiga toxin inh 76, Pf growth 48h 5.2µM, Pf growth 96h 8.3µM
CCc1ccc(/C=C/C(=O)c2ccc(N3CCOCC3)cc2)cc1	CHX counter 15, Shiga toxin inh active
COCCn1c(-c2ccc(SC)cc2)nc2c1c(=O)[nH]c(=O)n2CC(C)C	CHX counter 24
CC(=O)Nc1cccc(-n2nnc(SCC(=O)c3ccccc3)n2)c1	CHX counter 49, Shiga toxin inh 61
Cc1ccc(C2(c3ccc(C)cc3)CC2C(=O)NC(C)C)cc1 (stereo unspecified)	Pf growth 96h inconclusive
Cc1cc(S(=O)(=O)N2CCCc3ccccc32)ccc1-n1cnnn1	none
C#CCN1C(=O)S/C(=C/c2cc(C)n(CC)c2C)C1=O	CHX counter 74, Shiga toxin inh 103
CCN(CC)C(=O)Cn1cc(C(=O)C(=O)NCCCN2CCCCC2)c2ccccc21	none (no result: FBPA Giardia inh)
Cc1cc(C)nc(NC(=O)c2ccc(Br)cc2)n1	none (no result: Pf growth 48h)
Cc1ccc(Oc2ccc(S(=O)(=O)N3CCOCC3)cc2C(N)=O)cc1C	Pf growth 48h inconclusive (no result: FBPA Giardia inh)
S=C(NCCCc1ccccc1)NC1CCCCC1	CHX counter 47, Shiga toxin inh 71, Pf growth 48h inconclusive, FBPA Giardia inh inconclusive
O=C(N/N=C/c1cccc(C(F)(F)F)c1)c1ccccc1O	CHX counter 30.2, Shiga toxin inh 120.9, Pf growth 96h inconclusive
CC(=O)Nc1ccc(N/C(=N\S(=O)(=O)c2ccccc2)c2ccccc2)cc1	Pf growth 96h inconclusive (no result: FBPA Giardia inh)
Cc1ccc(NC(=O)c2nnn(-c3cc(C)cc(C)c3)c2N)cc1	CHX counter 38, Shiga toxin inh 130
COc1cccc(CN(Cc2cccnc2)S(=O)(=O)c2ccc(-n3cnnn3)c(C)c2)c1OC	Pf growth 48h 12µM (no result: Pf growth 96h)
Cc1ccc(N2CC(C(=O)Nc3ccc(N(C)C)cc3)CC2=O)cc1C (stereo unspecified)	Pf growth 96h 8.3µM
CC(C)(C)OC(=O)NCCCC1=CC2=CC(=O)C(C)(O)C(=O)C2=CO1 (stereo unspecified)	none (no result: CHX counter, Shiga toxin inh, NS1 inh, Pf growth 48h, Pf growth 96h)
Cn1cccc1C(=O)N1CCC[C@@]2(CCN(Cc3cc(C(F)(F)F)cc(C(F)(F)F)c3)C2)C1	none (no result: CHX counter, Shiga toxin inh, NS1 inh, Pf growth 48h, Pf growth 96h)
COCCn1c(C)nnc1SCC(=O)Nc1ccccc1[N+](=O)[O-]	none
COCc1cc(Sc2cccc(Cl)c2Cl)nc(-c2ccccc2)n1	Pf growth 48h inconclusive, Pf growth 96h 12µM
O=C(O)Cc1c(C(=O)O)nnn1-c1cccc(C(F)(F)F)c1	Pf growth 96h inconclusive
CCc1ccc(O)c(-c2cc(C(=O)Nc3cccnc3)[nH]n2)c1	CHX counter 28.0, Shiga toxin inh 93.3, Pf growth 48h inconclusive, Pf growth 96h 0.415µM
Cc1ccc(N2C(=O)C(CC(=O)Nc3cccc(F)c3)N(C3CC3)C2=O)cc1 (stereo unspecified)	CHX counter 18
C/C(Cn1nc([N+](=O)[O-])cc1C)=N\NC(=O)c1cccc(Br)c1	CHX counter 31
O=C(O)C[SH+]CC(=O)O.O=C(O)C[SH+]CC(=O)O.[Cu]	none (no result: CHX counter, Shiga toxin inh, Pf growth 48h, Pf growth 96h, FBPA Giardia inh)
